Our source for the z-score and composite z-score values is PubChem BioAssay.

The nature of experiment [1]: HepG2 liver cancer cell viability effects, profiling panel, resazurin fluorescence, 24 h, PK04 Diversity Set (AID 1172). Note: test concentration not given here. Particulars: higher = more signal.
Experiment [2] can be described thus: basal S. cerevisiae growth modulation, no modifier, primary screen, OD600, strain BY4716, 24 h, basal condition (AID 1173). Particulars: OD600, 24 h, higher = more signal, called active from +8 up or from −8 down.
Experiment [3] can be described thus: MM1S myeloma cell viability, profiling panel, resazurin fluorescence, basal, 24 h, PK04 Diversity Set (AID 1174).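 Note: MM1S multiple myeloma cell line; test concentration not given here.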 Particulars: higher = more signal, called active from +8 up or from −8 down.
Experiment [4] concerns the target Dihydroorotate dehydrogenase (quinone), mitochondrial (Plasmodium falciparum (isolate 3D7)) (UniProt Q08210). Nature of the experiment: PfDHODH enzyme inhibitors, primary screen, biochemical, C-terminal His tag, absorbance 600 nm (AID 1175).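 Note: recombinant parasite enzyme with a five histidine tag at its C terminus; test concentration not given here.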 The note with it: DCIP absorbance 600 nm, higher = more signal, called active from +8 up or from −8 down.
Experiment [5] in a line: P. aeruginosa biofilm formation inhibitors, primary screen, strain PAO1, LB-PBS medium, absorbance 600 nm (AID 1176). Note: test concentration not given here. Particulars: P. aeruginosa PAO1 growth/biofilm, A600, 12 h; higher = more signal.
Experiment [6] in a line: S. cerevisiae RM11-1a growth modifiers, primary screen, strain RM11-1a, OD600, basal, 24 h (AID 1177).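 Note: cultures grown under basal conditions with no added stressor; test concentration not given here.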 The note with it: OD600, 24 h, higher = more signal, called active from +8 up or from −8 down.
A short description of experiment [7]: E. coli acrAB mutant growth effects, primary screen, E. coli filamentation inducers, strain DRC39, OD650, 24 h (AID 1178).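 Note: growth measured as culture turbidity by optical density at 650 nm; test concentration not given here.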 Particulars: higher = more signal, called active from +8 up or from −8 down.
Experiment [8] can be described thus: E. coli acrAB mutant growth effects, primary screen, E. coli filamentation inducers, strain DRC39, OD650, 48 h (AID 1179).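 Note: screen aims at cell division blockers that make cells filament.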 Particulars: E. coli DRC39 delta-acrAB growth, higher = more signal, called active from +8 up or from −8 down.
Experiment [9] in a line: RPMI8226 myeloma cell viability, profiling panel, resazurin fluorescence, basal, 24 h, PK04 Diversity Set (AID 1180).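 Note: RPMI8826 multiple myeloma cell line at 5000 cells per well; test concentration not given here.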 The note with it: higher = more signal. On the technique in general: Resazurin is reduced to fluorescent resorufin, in cell work by metabolically active cells.
In experiment [10] the target is E3 ubiquitin-protein ligase XIAP (Homo sapiens) (UniProt P98170). Nature of the experiment: XIAP binders, primary screen, biophysical, small-molecule microarray, fluorescence 635 nm (AID 1181).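 Note: score merges 667 nm emission and signal to noise over triplicate slides.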 Particulars: small-molecule microarray binding, higher = more signal.
Chain of E3 ubiquitin-protein ligase XIAP (Homo sapiens) (P98170 whole entry, looked up): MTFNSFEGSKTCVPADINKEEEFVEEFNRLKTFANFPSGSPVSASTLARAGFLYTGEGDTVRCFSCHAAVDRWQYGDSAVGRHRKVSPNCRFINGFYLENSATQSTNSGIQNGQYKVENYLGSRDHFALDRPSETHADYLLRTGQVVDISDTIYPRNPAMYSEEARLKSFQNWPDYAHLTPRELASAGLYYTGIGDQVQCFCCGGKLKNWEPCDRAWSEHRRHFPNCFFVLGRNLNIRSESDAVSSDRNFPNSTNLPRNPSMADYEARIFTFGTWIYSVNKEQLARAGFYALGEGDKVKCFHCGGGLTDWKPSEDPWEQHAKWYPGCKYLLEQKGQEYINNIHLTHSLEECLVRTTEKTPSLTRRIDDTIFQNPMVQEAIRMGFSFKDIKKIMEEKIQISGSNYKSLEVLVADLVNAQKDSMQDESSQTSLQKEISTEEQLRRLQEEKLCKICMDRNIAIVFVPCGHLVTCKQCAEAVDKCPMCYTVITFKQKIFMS

Activity calls are given as the source filed them. Unless noted, the rule behind the calls is not given here.

Chain of Dihydroorotate dehydrogenase (quinone), mitochondrial (Plasmodium falciparum (isolate 3D7)) (Q08210 whole entry, looked up): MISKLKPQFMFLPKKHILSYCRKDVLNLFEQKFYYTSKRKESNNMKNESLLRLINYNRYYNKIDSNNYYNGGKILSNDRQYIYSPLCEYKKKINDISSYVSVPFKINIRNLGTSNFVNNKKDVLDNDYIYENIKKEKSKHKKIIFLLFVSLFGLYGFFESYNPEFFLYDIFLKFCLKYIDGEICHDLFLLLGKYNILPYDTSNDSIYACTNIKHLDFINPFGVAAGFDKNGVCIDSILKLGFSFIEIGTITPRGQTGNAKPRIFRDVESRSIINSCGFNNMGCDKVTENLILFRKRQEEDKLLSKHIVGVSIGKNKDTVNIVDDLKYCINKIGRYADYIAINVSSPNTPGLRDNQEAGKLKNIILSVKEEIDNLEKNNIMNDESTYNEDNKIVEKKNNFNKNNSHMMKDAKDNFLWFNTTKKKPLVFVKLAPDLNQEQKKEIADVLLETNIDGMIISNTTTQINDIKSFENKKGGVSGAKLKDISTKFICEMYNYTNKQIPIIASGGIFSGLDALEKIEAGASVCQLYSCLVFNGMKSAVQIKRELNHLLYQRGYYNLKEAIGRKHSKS

With `CC(C)CN1CCc2nc(-c3ccccc3)c3c(c2CC1)CO[C@@H](C)C3`, the z-score in experiment [1] is 0.652; in experiment [2] it was -0.368 (inactive); in experiment [3] it was 0.389 (inactive); in [5], -0.458 (inactive); in [6], -0.284 (inactive); in experiment [7], -0.274 (inactive). For the same compound, the results for the z-score in [8] and in experiment [9] were -0.328 (inactive) and 0.711, respectively. Moreover, the composite z-score is 0.496 (inactive) in [4] and -0.0964 in experiment [10].

In the case of `COc1cccc([C@H]2Oc3ccc(OC)cc3C(=NO[C@H](C)c3cn([C@@H]4COC[C@H]4O)nn3)[C@@H]2O)c1`, the z-score was -0.859 in experiment [1]; -0.117 (inactive) in [2]; 0.0029 (inactive) in [3]; -0.409 (inactive) in experiment [5]; -0.761 (inactive) in [6]; -0.537 (inactive) in experiment [7]. Moreover, the z-score in experiment [8] was -2.22 (inactive); in experiment [9], -0.238. Further, the composite z-score is -2.1 (inactive) in experiment [4] and 0.0264 in experiment [10].

In the case of `C[C@H]1Cc2c(-c3ccccc3)nc3c(c2CO1)CN(CCOc1ccccc1)CC3`, the z-score is -0.33 in [1]; -1.97 (inactive) in [2]; 0.0723 (inactive) in [3]; 1.17 (inactive) in experiment [5]; 0.671 (inactive) in experiment [6]; 1.67 (inactive) in experiment [7]. Further, the z-score is -0.176 (inactive) in [8] and 0.678 in [9]. The results for the composite z-score in experiment [4] and in [10] were -0.0439 (inactive) and -0.0599, respectively.

For the compound `CC(=O)OC[C@H]1O[C@@H](ON=C[C@@H](C)[C@H](OCc2ccccc2)C(C)C)[C@H](OC(C)=O)[C@@H](OC(C)=O)[C@@H]1OC(C)=O`, the z-score is -1.04 in experiment [1]; 0.0426 (inactive) in experiment [2]; -2.37 (inactive) in [3]; 1.01 (inactive) in [5]; -0.519 (inactive) in experiment [6]; 0.153 (inactive) in [7]. The values for the z-score in experiment [8] and in [9] were 0.722 (inactive) and -0.8, respectively. Moreover, the composite z-score in experiment [4] is -0.269 (inactive); in experiment [10], -0.162.

On to `CC(CCC(=O)OC[C@H]1O[C@H](C#Cc2ccccc2)C=C[C@@H]1Oc1ccc(C)cc1)=NOC[C@@H](O)[C@H]1O[C@@H]2OC(C)(C)O[C@@H]2[C@H]1O`, for which the z-score in [1] is -0.279; in [2] it was 0.197 (inactive); in experiment [3], 0.134 (inactive); in [5], -0.324 (inactive); in [6], 0.71 (inactive); in experiment [7] it was 0.844 (inactive). The values for the z-score in experiment [8] and in experiment [9] were 1.1 (inactive) and 0.0234, respectively. Besides, the results for the composite z-score in [4] and in experiment [10] were -2.15 (inactive) and -0.325, respectively.

On to `CN1C(=O)C2C=CC(C(O)c3ccc(I)cc3)N(NC(=O)OC(C)(C)C)C2C1=O` (stereo not given), for which the z-score was -1.11 in experiment [1]; 0.9 (inactive) in experiment [2]; -0.694 (inactive) in experiment [3]; 0.53 (inactive) in experiment [5]; 0.983 (inactive) in experiment [6]; -0.446 (inactive) in experiment [7]. In addition, the z-score in experiment [8] is -0.18 (inactive); in experiment [9] it was -0.639. The composite z-score is 0.0247 (inactive) in experiment [4] and 0.308 in [10].

Consider `CCCNC(=O)OC[C@H]1O[C@H](CCON=CC[C@@H]2C=C[C@H](OC(C)=O)[C@@H](COC(C)=O)O2)C=C[C@@H]1Oc1ccc(OC)cc1`, for which the z-score was 0.261 in experiment [1]; 1.4 (inactive) in experiment [2]; -0.387 (inactive) in [3]; 0.0282 (inactive) in [5]; 0.394 (inactive) in experiment [6]; 0.426 (inactive) in experiment [7]. The z-score in experiment [8] was -0.371 (inactive); in experiment [9], 0.477. Besides, the composite z-score in experiment [4] was -0.584 (inactive); in experiment [10] it was -0.128.

On to `O=C1C2=CC[C@H]3C(=O)N(Cc4ccc5c(c4)OCO5)C(=O)[C@H]3[C@H]2[C@H](O)[C@@H]2O[C@H]12`, for which the z-score in experiment [1] was -0.522; in [2], -0.105 (inactive); in [3], -0.677 (inactive); in experiment [5] it was 0.0578 (inactive); in experiment [6], -0.491 (inactive); in experiment [7], 0.166 (inactive). The results for the z-score in experiment [8] and in experiment [9] were 0.0632 (inactive) and -1.49, respectively. Also, the composite z-score in [4] was -0.907 (inactive); in experiment [10], -0.381.

On to `C=COC[C@H]1CN2[C@@H](CC[C@@H](C)[C@@H]2c2ccc(Br)cc2)C(=O)O1`, for which the z-score was 0.524 in experiment [1]; -3.11 (inactive) in [2]; 0.255 (inactive) in experiment [3]; 0.523 (inactive) in experiment [5]; -2.06 (inactive) in experiment [6]; 0.0556 (inactive) in [7]. Besides, the z-score was -0.848 (inactive) in [8] and -0.555 in experiment [9]. In addition, the results for the composite z-score in [4] and in experiment [10] were -0.613 (inactive) and -0.209, respectively.

Take `CC(C)=NOCc1ccc(-c2cc(-c3ccccc3)no2)cc1`: the z-score was -0.503 in experiment [1]; 0.288 (inactive) in [2]; -0.284 (inactive) in experiment [3]; -0.446 (inactive) in [5]; -0.194 (inactive) in [6]; 0.302 (inactive) in [7]. Moreover, the values for the z-score in experiment [8] and in [9] were 0.387 (inactive) and -0.424, respectively. In addition, the composite z-score in [4] was 0.21 (inactive); in experiment [10], 0.103.

Take `O=C1[C@H]2[C@H]3[C@H](O)[C@H](O)CC(=NOCc4ccccc4)[C@H]3CC[C@H]2C(=O)N1C[C@@H]1CCCO1`: the z-score is 0.648 in experiment [1]; 0.243 (inactive) in experiment [2]; 0.18 (inactive) in experiment [3]; 0.696 (inactive) in experiment [5]; -0.485 (inactive) in experiment [6]; -0.359 (inactive) in [7]. Further, the z-score in experiment [8] was -0.103 (inactive); in experiment [9] it was -0.323. In addition, the composite z-score in [4] is -0.279 (inactive); in experiment [10], -0.0773.

As to `C#CCCCON=C1C[C@@H](O)[C@@H](O)[C@@H]2[C@@H]3C(=O)N([C@@H](C)c4ccccc4)C(=O)[C@@H]3CC[C@H]12`, the z-score in experiment [1] is -0.331; in experiment [2], -1.27 (inactive); in [3] it was 0.8 (inactive); in experiment [5] it was -0.389 (inactive); in experiment [6], -1.35 (inactive); in [7], -0.0604 (inactive). Besides, the z-score is -0.12 (inactive) in experiment [8] and 0.357 in experiment [9]. The composite z-score was -2.87 (inactive) in experiment [4] and 0.0537 in experiment [10].
